Test results as given in PubChem BioAssay AID743293 (Broad Institute, 2014).
Measured potencies and affinities stand elsewhere. Calls of active or inactive are those of the source.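 The calls were made as follows: active = compounds lowering fluorescence with a fitted half-maximal concentration at or below a set limit tied to top dose; inconclusive = flat curve with 30 to 70% inhibition, or poor fit; inactive = the rest.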

The molecules below were run against Caspase-9 (Homo sapiens) (UniProt P55211) (assay: inhibitors of purified CASP9 protease – biochemical, fluorescence, plate reader, cherry-picked samples, selectivity assay for caspase-6 inhibitor project, dose response (AID 743293)). Conditions: purified caspase-9, Z-LEHD-R110 cleavage fluorescence; series mostly up to 35 µM.
Sequence of Caspase-9 (Homo sapiens) (P55211 whole entry, looked up): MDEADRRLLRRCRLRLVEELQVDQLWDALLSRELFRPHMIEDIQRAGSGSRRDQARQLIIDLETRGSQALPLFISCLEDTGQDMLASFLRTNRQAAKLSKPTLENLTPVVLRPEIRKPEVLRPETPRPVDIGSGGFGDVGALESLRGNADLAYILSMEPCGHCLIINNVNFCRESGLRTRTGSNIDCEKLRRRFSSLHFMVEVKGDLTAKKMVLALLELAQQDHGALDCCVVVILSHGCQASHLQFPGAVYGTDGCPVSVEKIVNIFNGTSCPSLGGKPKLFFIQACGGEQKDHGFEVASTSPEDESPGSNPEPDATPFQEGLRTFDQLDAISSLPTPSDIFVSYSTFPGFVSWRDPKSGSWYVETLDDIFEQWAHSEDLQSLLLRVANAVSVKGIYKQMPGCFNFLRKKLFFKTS

| Compound | outcome |
| --- | --- |
| O=c1oc2ccccc2c2oc3cc(O)c(O)cc3c12 | inactive |
| COc1ccc(NC(=O)CN(C)C(=O)c2cccc(-n3cccc3)c2)cc1 | inactive |
| O=c1cc2c(=O)oc3cc(O)c(O)oc3c2c(O)c1O | inactive |
| O=C(O)Cc1ccc(-n2cccc2)cc1 | inactive |
| O=C(O)C1Nc2c(Cl)cc(Cl)c(Cl)c2C2C=CCC12 (stereo not given) | inactive |
| Cc1ccc(NC(=O)CN(C)C(=O)c2cccc(-n3cccc3)c2)cc1 | inactive |
| CO[C@H]1CN(C)C(=O)c2cc(NC(C)=O)ccc2OC[C@@H](C)N(C(=O)CC2CC2)C[C@H]1C | inactive |
| CCCCN(C(=O)c1cccc(-n2cccc2)c1)c1c(N)n(Cc2ccccc2)c(=O)[nH]c1=O | inactive |
| CCOc1ccc2nc3cc(NCc4ccc(OC)cc4)ccc3c(N)c2c1 | inactive |
| Cc1ccc(C)c(NC(=O)CN(C)C(=O)c2cccc(-n3cccc3)c2)c1 | inactive |
| CN(CC(=O)Nc1ccccc1Cl)C(=O)COC(=O)c1ccc([N+](=O)[O-])s1 | inactive |
| CCCSC1=N/C(=C\c2ccc([N+](=O)[O-])o2)C(=O)S1 | inactive |
| O=c1c(O)cccc2cc(O)c(O)c(O)c12 | inactive |
| C/C(CC(=O)N1CCCC1)=N\NC(=O)c1cc2ccccc2cc1O | inactive |
| O=C(CCO)c1ccc(O)cc1 | inactive |
| O=C(O)CCc1ccc(-c2ccc(Br)cc2)n1CC(=O)O | inactive |
| CCN(CC)CCCC(C)n1c2nc(=O)[nH]c(=O)c-2nc2cc(Cl)ccc21 (stereo not given) | inactive |
| Nc1ccc(Nc2ccccc2)c(S(=O)(=O)O)c1 | inactive |
| O=C(COC(=O)c1ccccc1)Nc1ncc([N+](=O)[O-])s1 | inactive |
| CC(C)(C)c1ccc(NC(=O)COC(=O)c2ccc([N+](=O)[O-])s2)cc1 | inactive |
| COc1cc(C)c2c(c1C=O)Oc1c(c(C)c(O)c3c1C(O)OC3=O)OC2=O (stereo not given) | inactive |
| O=S(=O)(O)c1cc(O)c2cc(Nc3ccccc3)ccc2c1 | inactive |
| O=C1CN(C(=O)COC(=O)c2ccc([N+](=O)[O-])s2)c2ccccc2N1 | inactive |
| COc1ccc([N+](=O)[O-])cc1NC(=O)CCS(=O)(=O)c1ccc(Br)cc1 | inactive |
| CNS(=O)(=O)c1cccc(C(=O)OCC(=O)N2c3ccccc3NC(=O)C2(C)C)c1 | inactive |
| O=P(c1ccccc1)(c1ccccc1)c1cc(S(=O)(=O)O)ccc1O | inactive |
| CCCCNC(=O)c1nc(C2CCNCC2)oc1-c1cccc(C(F)(F)F)c1 | inactive |
| O=C(O)/C(=C\c1ccc(Cl)c([N+](=O)[O-])c1)c1ccc(S(=O)(=O)N2CCCC2)s1 | inactive |
| Nc1cc2c(cc1Br)[nH]c(=O)c1ccccc12 | inactive |
| COCCn1c2nc(=O)n(-c3ccccc3)c(=O)c-2nc2ccccc21 | inactive |
